This note sets out measurements from PubChem BioAssay AID1259421 (Broad Institute, 2018).

Values joined by “and” are separate entries in the source; they are usually repeats but may differ in a detail not shown here. Equal values may be shown once. Hit rate of the full screen: of about 6,400 compounds, about 610 (9.5%) were called active. No stated cut-off is given here; in the data, active means activity change below about -70%; inconclusive means no clear call, values can overlap the other calls; inactive means above that. For the sample, actives were picked, then their nearest neighbours and some compounds at random. A structure can be active in one record and inactive in another.

The assay can be described thus: Toxoplasma gondii ME49Luc growth in HeLa cells, luciferase, no IFN-y, primary screen (AID 1259421). The note with it: T. gondii ME49Luc in HeLa, 72 h, stronger effect = lower value, concentration not given here.
With `Cc1c(OCC(F)(F)F)ccnc1C[S@@](=O)c1nc2ccccc2[nH]1`, the activity change, negative = inhibition was 83.6% (inactive).

For `CC(C)Cc1sc(N)nc1-c1ccc(P(=O)(O)O)o1`, the activity change, negative = inhibition was 7.23% (inactive).

Consider `CN(CCc1ccc(Cl)c(Cl)c1)CCN1CCCC1`, for which the activity change, negative = inhibition was 14.6% (inactive).

For `COc1cc2c(Nc3ccc(NC(=O)c4ccccc4)cc3)ncnc2cc1OCCCN1CCOCC1`, the activity change, negative = inhibition was -50.7% (inactive) and -23.3% (inactive).

For the compound `NC(=O)c1ccc(I)c([N+](=O)[O-])c1`, the activity change, negative = inhibition was 13.7% (inactive).

Consider `CN1CCCC1c1cccnc1` (stereo unspecified), for which the activity change, negative = inhibition is 24.1% (inactive).

In the case of `CC(C)(C)CC(C)(C)c1ccc(OCCOCC[N+](C)(C)Cc2ccccc2)cc1`, the activity change, negative = inhibition was -84.1% (active) and 4.83% (inactive).

With `CC1O[C@@H](Oc2c(-c3ccc(O)c(O)c3)oc3cc(O)cc(O)c3c2=O)[C@H](O)[C@H](O)[C@H]1O` (stereo partly specified), the activity change, negative = inhibition is 5.62% (inactive).

Regarding `Fc1ccc2nc(CCC#Cc3ccccn3)cn2c1`, the activity change, negative = inhibition was 1.01% (inactive).

As to `CCN(CC)CCCC(C)Nc1nc(C)cc(Nc2ccc3nc(C)cc(N)c3c2)n1` (stereo unspecified), the activity change, negative = inhibition is -14.9% (inactive).

Consider `Cc1ccc(-c2nn(C(C)(C)C)c3ncnc(N)c23)cc1`, for which the activity change, negative = inhibition was -88.2% (active) and -83% (active).

On to `Cc1ccc(/C=N/NC(=O)c2ccccc2Oc2ccccc2)o1`, for which the activity change, negative = inhibition was 8.19% (inactive).

For the compound `CC(C)Oc1ccc(-c2cnc3c(-c4ccnc5ccccc45)cnn3c2)cc1`, the activity change, negative = inhibition is -49.1% (inactive).

With `COc1cc(OC)c2ccc(=O)oc2c1`, the activity change, negative = inhibition was 1.05% (inactive).

With `C=CC(=O)Nc1cc(Nc2nccc(-c3cn(C)c4ccccc34)n2)c(OC)cc1N(C)CCN(C)C`, the activity change, negative = inhibition is -63.1% (inactive).

For the compound `COc1ccc(C2(O)CCC(N3CC[C@@H](NC(=O)CNC(=O)c4cccc(C(F)(F)F)c4)C3)CC2)cn1` (stereo partly specified), the activity change, negative = inhibition was 4.89% (inactive).

For the compound `Cc1ccc(NC(=O)c2ccc(CN3CCN(C)CC3)cc2)cc1Nc1nc(-c2cccnc2)cs1`, the activity change, negative = inhibition is 47.7% (inactive).

Turning to `C=CC1CN2CCC1CC2[C@@H](O)c1ccnc2ccc(OC)cc12` (stereo partly specified), the activity change, negative = inhibition was 21.1% (inactive).

Take `CC(=O)OCC(=O)[C@@]1(O)CCC2C3CCC4=CC(=O)CC[C@]4(C)C3C(=O)C[C@@]21C` (stereo partly specified): the activity change, negative = inhibition is -24.8% (inactive).

`COc1cc(NC(=O)c2ccccn2)ccc1Cl`: the activity change, negative = inhibition was 132% (inactive).

Take `CC(COc1ccccc1)NC(C)[C@H](O)c1ccc(O)cc1` (stereo partly specified): the activity change, negative = inhibition is 7.25% (inactive) and 9.37% (inactive).

With `Nc1c2ccccc2nc2ccccc12`, the activity change, negative = inhibition is -47.3% (inactive) and -70.8% (active) and 3.45% (inactive).

For the compound `COc1nc2ccc(Br)cc2cc1[C@@H](c1ccccc1)[C@@](O)(CCN(C)C)c1cccc2ccccc12`, the activity change, negative = inhibition was 48% (inactive).

As for `CC(C)(C)C1CCC(CC2C(=O)C(=O)c3ccccc3C2=O)CC1` (stereo unspecified), the activity change, negative = inhibition was -75.1% (active).

With `COc1ccc(-c2cc(=O)c3c(O)cc(OC)c(OC)c3o2)c(OC)c1`, the activity change, negative = inhibition was 12.5% (inactive).

As to `O=C(CCCN1CCC(O)(c2ccc(Cl)cc2)CC1)c1ccc(F)cc1`, the activity change, negative = inhibition was 7.06% (inactive) and 15.9% (inactive).

In the case of `Cc1cc2ncc(-c3ccccc3)nc2cc1C`, the activity change, negative = inhibition is 459% (inactive).

As to `Cc1ccc(NC(=O)c2ccc(CN3CCN(C)CC3)cc2)cc1Nc1nccc(-c2cccnc2)n1`, the activity change, negative = inhibition was 3.71% (inactive) and 10.8% (inactive) and -1.32% (inactive).

As to `CCCCCCCCCCCCCCCCCC(=O)OCC(O)CO` (stereo unspecified), the activity change, negative = inhibition is 5.64% (inactive).

Regarding `O=c1cc(N2CCNCC2)oc2c(-c3ccccc3)cccc12`, the activity change, negative = inhibition was -75.1% (active) and -94.2% (active).

Consider `O=C(CS(=O)Cc1ccco1)NC/C=C\COc1cc(CN2CCCCC2)ccn1` (stereo unspecified), for which the activity change, negative = inhibition was 8.76% (inactive).

Take `CC1=NN(c2ccc(C(=O)O)cc2)C(=O)/C1=C\c1ccc(-c2cc(C)c(C)cc2[N+](=O)[O-])o1`: the activity change, negative = inhibition was 27.1% (inactive).

As to `c1cc(-c2cnn3cc(-c4ccc(OCCN5CCCCC5)cc4)cnc23)ccn1`, the activity change, negative = inhibition was -69.4% (inactive).

In the case of `c1ccc(Oc2nc(NC3CCCCC3)c3[nH]cnc3n2)cc1`, the activity change, negative = inhibition was -6.74% (inactive).

As to `C=CC(=O)N1CCCCC1`, the activity change, negative = inhibition was 4.09% (inactive).

Regarding `CCNC(=O)/C=C/c1cccc(Br)c1`, the activity change, negative = inhibition is 53.2% (inactive).

Consider `CN(Cc1cnc2nc(N)nc(N)c2n1)c1ccc(C(=O)N[C@@H](CCC(=O)O)C(=O)O)cc1`, for which the activity change, negative = inhibition was -80.9% (active) and -28.7% (inactive).

Regarding `Nc1cc(Nc2ccc(S(N)(=O)=O)cc2)ncn1`, the activity change, negative = inhibition was 14.5% (inactive).

With `Cc1ccc(NC(=O)C(C)C)cc1C1CCN(Cc2ccc(Oc3ccc(F)c(F)c3)cc2)CC1`, the activity change, negative = inhibition is -59.6% (inactive).

For `Clc1ccc(-c2nc3sccn3c2/C=N/OCc2ccc(Cl)c(Cl)c2)cc1`, the activity change, negative = inhibition is 27.7% (inactive) and 3.2% (inactive).

On to `COc1cc(NS(C)(=O)=O)ccc1Cc1c2ccccc2nc2ccccc12`, for which the activity change, negative = inhibition is -78.8% (active).

With `CNC(=O)c1ccccc1Nc1nc(Nc2ccc3c(c2OC)CCC[C@H](N2CCN(CCO)CC2)C3)ncc1Cl`, the activity change, negative = inhibition is -74.8% (active).

Turning to `Cc1ccccc1N=C(N)Nc1ccccc1C`, the activity change, negative = inhibition was 5.45% (inactive) and 4.9% (inactive).

Take `CC(=O)O[C@]1(C(C)=O)CCC2C3C=C(C)C4=CC(=O)CCC4(C)C3CCC21C` (stereo partly specified): the activity change, negative = inhibition is 4.78% (inactive) and -4.91% (inactive).

`CCCOc1ccc(Br)cc1-c1cc(-c2ccc(Cl)cc2)[nH]c1-c1ccncc1`: the activity change, negative = inhibition was -7.79% (inactive).

For the compound `COc1ccc(/C=C\c2cc(OC)c(OC)c(OC)c2)cc1OP(=O)(O)O`, the activity change, negative = inhibition was -67.2% (inactive).
